23 molecules from PubChem BioAssay (Tox21) can be followed below.

A short description of assay [1]: qHTS assay to identify aromatase inhibitors - cell viability counter screen (AID 743084;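 also: cells stimulated with testosterone during compound exposure; nearly all actives have a fitted effect of over 55% in size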; also: potency is read from the fitted curve at half-maximal effect). (In general: In qHTS, concentration-response curves come from the screen itself.)
Assay [2] in a line: qHTS assay to identify small molecule that activate the aryl hydrocarbon receptor (AhR) signaling pathway - cell viability counter screen (AID 743086). Also: nearly all actives have a fitted effect of over 45% in size. Also: potency is read from the fitted curve at half-maximal effect. The essentials:
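HepG2-AhR-luc (HG2L7.5c1) cells, 4000/well, were preincubated 5 h at 37C, exposed to compound in qHTS format for 24 hr at 37C, then given CellTiter-Fluor for 30 min; viability was read as fluorescence in the reporter wells.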

The target of assay [3] is Peroxisome proliferator-activated receptor gamma (Homo sapiens) (UniProt P37231). Description: qHTS assay to identify small molecule agonists of the peroxisome proliferator-activated receptor gamma (PPARg) signaling pathway (AID 743094; active = well fitted activation curve with a large enough effect in the signal ratio in the repeat runs, not every such curve was filed as active; the % refers to the signal ratio). The essentials:
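Compounds dissolved in DMSO were added to PPARg UAS-bla HEK293H cells for 17 h at 37C, and reporter expression was quantified by fluorescence intensity after 1 h with LiveBLAzer B/G FRET substrate.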

Assay [4] shares this target. Description: qHTS assay to identify small molecule antagonists of the peroxisome proliferator-activated receptor gamma (PPARg) signaling pathway (AID 743191; calls by dose curve; also: series mostly up to about 63 µM; nearly all actives have a fitted effect of over 30% in size). The essentials: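 GeneBLAzer PPARg UAS-bla HEK293H cells carrying a UAS-driven beta-lactamase reporter were plated at 3000 cells/well, preincubated 5 h at 37C, then given compound for 17 h at 37C; LiveBLAzer B/G FRET substrate was read after 1 h at room temperature.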

Assay [5] is described as follows: qHTS assay for small molecule agonists of the antioxidant response element (ARE) signaling pathway - cell viability counter screen (AID 743203; calls by dose curve; also: nearly all actives have a fitted effect of over 55% in size; also: potency is read from the fitted curve at half-maximal effect). The essentials:
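Following 16 hrs of compound treatment at 37C, HepG2 cells with an ARE-controlled beta-lactamase gene were lysed with CellTiter-Glo. Luminescence was read after 30 min at room temperature.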

Assay [6] can be described thus: qHTS assay for small molecule activators of the heat shock response signaling pathway - cell viability counter screen (AID 743209). Also: nearly all actives have a fitted effect of over 50% in size. The essentials: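 Readout: CellTiter-Glo luminescence, 30 min at room temperature. System: HSE-bla HeLa cells, 1500/well, plated overnight. Treatment: compounds in DMSO, 5 h at 37 C.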
A short description of assay [7]: qHTS assay for small molecule activators of the heat shock response signaling pathway (AID 743210; active = well fitted activation curve with a large enough effect in the signal ratio in the repeat runs, with a control signal flat, not every such curve was filed as active; the % refers to the signal ratio;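 also: HeLa cells with beta-lactamase reporter driven by heat shock elements; series mostly up to about 63 µM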). Put shortly: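 Reporter gene assay: HeLa cells stably bearing an HSE-bla construct, compound treatment 5 h at 37 C, LiveBLAzer substrate 2.5 h at RT, fluorescence intensity.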
Assay [8] is described as follows: qHTS assay to identify small molecule antagonists of the peroxisome proliferator-activated receptor gamma (PPARg) signaling pathway - cell viability counter screen (AID 743194). Also: nearly all actives have a fitted effect of over 55% in size. The essentials: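 PPARg-UAS-bla HEK293H cells were plated, rested 5 h at 37 C, then treated with compounds plus rosiglitazone (50 nM final) for 17 h at 37 C; viability was then read by CellTiter-Glo luminescence after 30 min at room temperature.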

Assay [9] can be described thus: qHTS assay for small molecule agonists of the antioxidant response element (ARE) signaling pathway (AID 743202; active = well fitted activation curve with a large enough effect in the signal ratio in the repeat runs, not every such curve was filed as active; the % refers to the signal ratio). The essentials:
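Compounds delivered in DMSO to ARE-bla HepG2 cells (2,000 cells/well, pre-incubated 5 h) and left 16 h at 37 C. LiveBLAzer B/G FRET substrate then added for 2 h at RT before fluorescence reading.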

Assay [10] deals with Aryl hydrocarbon receptor (Homo sapiens) (UniProt P35869). Description: qHTS assay to identify small molecule that activate the aryl hydrocarbon receptor (AhR) signaling pathway (AID 743085).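 Also: HG2L7.5c1 human HepG2 liver cells with stably integrated DRE-driven firefly reporter; series mostly up to about 70 µM; nearly all actives have a fitted effect of over 15% in size.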 The essentials: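 Luminescence read-out: ONE-Glo reagent, 30 min at room temperature, in HG2L7.5c1 HepG2 reporter cells treated 24 h at 37C. Viability was measured beforehand by CellTiter-Fluor fluorescence after 30 min at 37C.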

Records with an inconclusive call do not appear. A number with no mark means an inactive call. Calls of active or inactive are those of the source. Unless noted, calls follow the shape of the dose curve; as a rule, active = well fitted curve in the direction sought with a large enough effect in the repeat runs; inconclusive = weak or mixed curves; inactive = no such curve, though single readings can be large; an effect the other way counts as inactive or inconclusive.

Sequence of Aryl hydrocarbon receptor (Homo sapiens) (P35869 whole entry, looked up): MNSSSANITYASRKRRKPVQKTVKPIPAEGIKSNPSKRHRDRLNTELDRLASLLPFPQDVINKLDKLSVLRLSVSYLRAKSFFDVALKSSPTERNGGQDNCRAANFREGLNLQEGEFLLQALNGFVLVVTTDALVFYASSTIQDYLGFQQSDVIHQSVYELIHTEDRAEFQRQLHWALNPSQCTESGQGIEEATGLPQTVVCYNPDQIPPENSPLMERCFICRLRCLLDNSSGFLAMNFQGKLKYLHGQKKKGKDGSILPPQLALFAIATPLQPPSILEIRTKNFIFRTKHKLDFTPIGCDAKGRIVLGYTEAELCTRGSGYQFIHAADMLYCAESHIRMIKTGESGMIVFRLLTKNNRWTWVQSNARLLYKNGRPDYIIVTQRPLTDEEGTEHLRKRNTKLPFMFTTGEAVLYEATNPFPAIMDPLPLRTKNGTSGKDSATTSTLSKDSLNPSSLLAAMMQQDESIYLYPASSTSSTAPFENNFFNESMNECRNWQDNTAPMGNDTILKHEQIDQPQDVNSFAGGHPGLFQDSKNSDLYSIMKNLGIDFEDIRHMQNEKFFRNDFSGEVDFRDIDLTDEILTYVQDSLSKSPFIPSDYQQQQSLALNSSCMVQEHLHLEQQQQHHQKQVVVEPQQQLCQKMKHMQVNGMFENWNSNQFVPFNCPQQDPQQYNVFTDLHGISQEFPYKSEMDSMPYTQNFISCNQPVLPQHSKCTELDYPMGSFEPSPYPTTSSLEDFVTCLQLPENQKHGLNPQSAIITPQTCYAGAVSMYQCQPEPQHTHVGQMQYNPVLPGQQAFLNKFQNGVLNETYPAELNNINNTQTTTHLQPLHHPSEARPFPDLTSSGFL
Sequence of Peroxisome proliferator-activated receptor gamma (Homo sapiens) (P37231 whole entry, looked up): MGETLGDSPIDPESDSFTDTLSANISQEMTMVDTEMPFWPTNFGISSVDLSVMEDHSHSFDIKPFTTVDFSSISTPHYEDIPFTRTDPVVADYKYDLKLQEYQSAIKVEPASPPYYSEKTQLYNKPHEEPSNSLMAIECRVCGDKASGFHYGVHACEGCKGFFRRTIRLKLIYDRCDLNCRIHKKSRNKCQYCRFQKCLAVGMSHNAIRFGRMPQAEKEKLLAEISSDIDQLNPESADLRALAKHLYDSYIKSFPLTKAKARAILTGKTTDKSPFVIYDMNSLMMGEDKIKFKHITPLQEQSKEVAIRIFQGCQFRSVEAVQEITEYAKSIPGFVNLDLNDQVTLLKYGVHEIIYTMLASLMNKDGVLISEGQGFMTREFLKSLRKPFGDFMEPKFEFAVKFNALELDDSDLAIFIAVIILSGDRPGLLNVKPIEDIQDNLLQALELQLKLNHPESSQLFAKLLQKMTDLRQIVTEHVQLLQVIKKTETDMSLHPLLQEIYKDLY

As for `O=C(C(=O)c1ccco1)c1ccco1`, the Potency result in assay [1], in assay [2], in assay [4], in [5], in assay [6] and in assay [7] was “inactive” throughout. For the same molecule, the result in assay [3] was inactive.

For `CC(C)(O)c1coc(S(=O)(=O)NC(=O)Nc2c3c(cc4c2CCC4)CCC3)c1`, the Potency entry in assay [1], in assay [2], in assay [4], in assay [8], in assay [9] and in assay [5] was “inactive” in each case. Further, the Potency entry in assay [6] and in assay [7] was “inactive” in each case. In addition, in [3], the call was inactive.

On to `CC(C)(C)C1(CCc2ccc(Cl)cc2)CO1` (configuration not stated), for which the Potency entry in assay [1], in [2], in assay [4], in [8], in assay [9] and in [5] was “inactive” in each case. Moreover, the Potency result in assay [6] and in assay [7] was “inactive” in each case. Besides, the call in [3] was inactive.

For `CNCc1ccc(NC(=O)c2c[nH]c3c2C(=O)CCC3)cc1`, the Potency entry in [1], in [2], in [4], in assay [8], in [5] and in [6] was “inactive” in each case. Besides, in [7], the Potency entry was “inactive”. Also, in [3], the outcome was inactive.

In the case of `O=C(O)c1cccc(C[C@@H]2COc3ccc(OCc4nc5cc(F)ccc5s4)cc3[C@@H]2O)c1`, the Potency result in [1], in assay [10], in [2], in assay [6] and in assay [7] was “inactive” throughout.

Consider `CC1=CC[C@@]23C[C@@H]1C(C)(C)[C@@H]2CC[C@H]3C`, for which the Potency entry in [1], in assay [2], in assay [4], in assay [9], in [5] and in assay [6] was “inactive” throughout. The Potency result in assay [7] is “inactive”. In addition, in [3], the call was inactive.

Regarding `CCN(CC)CCOc1ccccc1C(=O)CCc1ccccc1`, the Potency result in [1], in [10], in [2], in assay [8], in assay [5] and in assay [6] was “inactive” each time. In addition, in assay [7], the Potency result is “inactive”.

With `CCN(CC)c1ccc(C(=C2C=CC(=[N+](CC)CC)C=C2)c2ccc(S(=O)(=O)O)cc2S(=O)(=O)[O-])cc1`, the Potency in assay [1] and in [2] was 19.3 µM (active) each time. Besides, the call in assay [3] was inactive. In addition, the Potency entry in assay [4], in [9] and in assay [7] was “inactive” each time.

On to `O=C(NS(=O)(=O)/C=C/c1ccccc1)c1ccc(F)cc1Cl`, for which the Potency entry in [1], in assay [10], in assay [2], in assay [8], in [5] and in [6] was “inactive” in each case. In addition, in assay [7], the Potency result was “inactive”.

On to `Nc1c(Cl)cc(Cl)cc1[N+](=O)[O-]`, for which the Potency entry in assay [1], in assay [10], in assay [2], in assay [8], in assay [5] and in assay [6] was “inactive” each time.

Consider `c1ccc(CCCc2ccncc2)cc1`, for which the Potency result in assay [1], in [2], in assay [4], in assay [8], in [5] and in [6] was “inactive” throughout. In assay [3], the result was inactive.

In the case of `CCOC(=O)c1c(N)sc2c1CCN(Cc1ccccc1)C2`, the Potency result in [1], in [2], in [4], in [8], in assay [5] and in assay [6] was “inactive” throughout. Moreover, the Potency result in assay [7] was “inactive”. The outcome in assay [3] was inactive.

Turning to `ClC1=C(Cl)C1(Cl)Cl`, the Potency entry in [1], in assay [10], in [2], in [8], in assay [5] and in assay [6] was “inactive” in each case. The Potency result in assay [7] was “inactive”.

On to `Cc1ccc(Cl)cc1N`, for which the Potency result in assay [1], in assay [2], in assay [4], in assay [8], in assay [9] and in assay [5] was “inactive” in each case. Moreover, the Potency entry in [6] and in [7] was “inactive” each time. In addition, the call in assay [3] was inactive.

As for `O=C1[C@@H]2[C@H]3CC[C@H](C3)[C@@H]2C(=O)N1CCCCN1CCN(c2ncccn2)CC1`, the Potency entry in [1], in assay [2], in [4], in assay [8], in assay [5] and in assay [6] was “inactive” throughout. Also, in assay [7], the Potency result was “inactive”. Also, the outcome in [3] was inactive.

Consider `CN1C(CSCC(F)(F)F)Nc2cc(Cl)c(S(N)(=O)=O)cc2S1(=O)=O` (configuration not stated), for which the Potency result in assay [1], in [2], in assay [4], in assay [8], in assay [5] and in assay [6] was “inactive” throughout. The Potency entry in [7] was “inactive”. Besides, the result in [3] was inactive.

As for `O=C(O)CNC(=O)c1ccccc1I`, the Potency result in [1], in [10], in assay [4], in assay [8], in assay [9] and in assay [5] was “inactive” throughout. Further, the Potency entry in assay [6] and in [7] was “inactive” in each case.

For `CC(=O)OCCC1CCCCC1`, the Potency entry in assay [1], in assay [2], in assay [4], in assay [8], in assay [9] and in assay [5] was “inactive” in each case. The Potency entry in assay [6] and in assay [7] was “inactive” throughout. In assay [3], the result was inactive.

For `Cc1ccc(NC(=O)N(C)C)cc1NC(=O)N(C)C`, the Potency result in assay [1], in assay [2], in [4], in assay [8], in assay [9] and in assay [6] was “inactive” each time. In addition, the Potency entry in assay [7] is “inactive”. In addition, the outcome in assay [3] was inactive.

For `CCCCCCCCCCCCCOS(=O)(=O)O`, the Potency result in [1], in [10], in assay [2], in assay [8] and in [6] was “inactive” in each case. Also, the Potency in assay [5] is 61.1 µM (active).

As to `O=S(=O)(O)CO`, the Potency entry in assay [1], in assay [2], in assay [4], in assay [8], in assay [9] and in assay [7] was “inactive” each time. Also, in assay [3], the result was inactive.

`CC(=O)Oc1cccc(O)c1`: the Potency result in assay [1], in assay [10], in assay [2], in [8], in assay [5] and in [6] was “inactive” each time. In addition, in assay [7], the Potency entry is “inactive”.

As to `O=P(O)(O)Oc1ccccc1`, the Potency entry in assay [1], in assay [2], in assay [4], in assay [8], in assay [5] and in [6] was “inactive” each time. For the same molecule, the Potency entry in assay [7] was “inactive”. Also, the molecule was called inactive in assay [3].
